From the supplement of paper PMC11417369
In all, about 25,000 sequences were measured (“ln(normalized median fluorescence intensity)”: median about 7.1, highest 2% from about 10 on). The sample as a whole holds a higher share of the highest values than the screen did.

Test system: PfSIP2 AP2 domain 1 (GST-tagged)
Assay: gcPBM binding intensity (ln(normalized median fluorescence intensity)); higher = stronger DNA binding
Procedure, shortened: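 The highest Masliner-normalised natural-log median intensity across replicate spots of either probe orientation is reported as binding intensity. GST-tagged P. falciparum DNA-binding domains expressed in E. coli were applied for 1 h to an Agilent 4 × 180k array of primer-extended double-stranded 36-bp intergenic genomic probes plus negative controls, and bound protein was detected with Alexa488 anti-GST antibody and scanned at 488 nm.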

| Sequence | gcPBM binding intensity (ln) |
| --- | --- |
| ATATGTAAATAAATATGTACTCATTTATTATTTTAT [XGTACX_site8748] | 7.06 |
| TATTAAATTTATCGGAGTACATTTAAATGTATATAC [XGTACX_site7975] | 7.13 |
| ATATATATATATCACCGTACTTATATAATAACATGA [XGTACX_site4398] | 9.36 |
| TCTTTATCCTTTCTCTTTTTATTAATTATAATATTC [TGCATGCA_negctrl_site584] | 6.99 |
| TTTTTTTGTTTTGTTTTTTTTTTTTTTTTTTTTTTG [CACACA_negctrl_site570] | 6.76 |
| CATTTTGTTTTAAAGTGTACATTATGTAATATAAAA [XGTACX_site647] | 7.15 |
| TCCTTTTGAACCCTTTTTCTCACAAGACCTTTATAT [TGCATGCA_negctrl_site413] | 7.05 |
| AAAAAAAAAAAAAGCACACATATAAATATGAATAAA [CACACA_site1393] | 7.18 |
| AATTATATGAAATAAACACACATATGTAATATTACA [CACACA_site1928] | 6.76 |
| TATGGGTTTATATAGGTGCAATATATGTATATATAA | 10.2 |
| CAAAAGGATATGCACACACACACACGGATATTTATA [CACACA_site7099] | 7.41 |
| GTATATGAGAAAAAAAGTACATGCACAAAATGTATA [XGTACX_site6441] | 7.42 |
| CTCCTCATATAATTTTGTACATAAAAAATTACCATT [XGTACX_site3879] | 7.31 |
| AGCAAGACGGGGTGCACACAAACTAATATGCCGAAT [CACACA_site159] | 12.1 |
| TAAAAAATAAGATATACACACATATATTTATTTATA [CACACA_site7158] | 6.72 |
| TAACAATTAATAAAAGGTACACTTGAATATGCACCA [XGTACX_site2717] | 10.5 |
| ATGAATAAATAGGTCACACACAAATATATATAAATA [CACACA_site2416] | 6.98 |
| CTGTCTGCAGATATGGTGCATTTGTAAGATCTTACA [GTGCAC_site9870] | 10.4 |
| CATTTTCATTTTAAGGTGCATTAATATTTATTTTAA [GTGCAC_site9437] | 10.4 |
| ATGTATTTATTATTTAGTACACATTATTTTCTTATA [XGTACX_site6365] | 7.05 |
| TATAAAAATGTGCACACACACACATATTTATATTTA [CACACA_site6826] | 8.97 |
| CCAGTGTGCACCTTGCGTACATATTAAATTAATTAA [XGTACX_site3729] | 12.2 |
| ACCTATATAAGTTATACACACAAATATAGATATATA [CACACA_site7356] | 7.06 |

| Sequence | gcPBM binding intensity (ln) |
| --- | --- |
| TACTATAACCCACATACACACAAAAAAAAAAAAAAA [CACACA_site4454] | 7.11 |
| TTCAATAGTAAGTATACACACATATAAATAAATAAA [CACACA_site7295] | 6.91 |
| ATTTTCTTTTCCATAGTGCAATATAATTATCCATCA [GTGCAC_site9547] | 8.36 |
| TAAATATATATATGTGTGCACTTCTTCATTTTAATA [GTGCAC_site9537] | 9.97 |
| ATATATATATATATAGTGCACATTTATATAATTATT | 10.6 |
| CATAACATAAAATAGGTGCACAAAAATTGTAATTGA | 11.2 |
| TAATATATTAAAAATAGTACATAAGAAAAATAAGTA [XGTACX_site7957] | 7.11 |
| ATATATAAATAAATAGTGCATTTTAATATTTAACGT | 9.27 |
| TATTAATTTATTTGTTGTACGTAAATATGCTTGTTT [XGTACX_site6591] | 7.26 |
| TGGCTTATTCAGAAATGTACACATATAAATATATAT [XGTACX_site3765] | 7.11 |
| ATAGATGCATATTATACACACATATGTAAATACATT [CACACA_site4691] | 7.06 |
| ACACATGTATTTGGTGCATGTTGTTAAAAAAATATT [TGCATGCA_site795] | 10.8 |
| AAAAAGAACACAAAAAGTACAAAAATTATAATGATA [XGTACX_site2676] | 6.98 |
| TGAACAGGTCATAATTTACACACTATATATTTTATT [CACACA_site8123] | 6.87 |
| AATATATCCTATTCGAACAAAAATACATGCACATAT [CACACA_negctrl_site1058] | 9.28 |
| GTAGATATTTATTGAGTGCATGTTATAAAGGGAAAA [GTGCAC_site9481] | 9.62 |
| ATTATACACGCGCGCACACACAACAAAAAAAAAAAA [CACACA_site7630] | 7.59 |
| TCTATATAATACCAATGTACATAGTTTTAAGCATAA [XGTACX_site1889] | 6.93 |
| TATTTACACCCATGCGCACACATAAATAAATAATAG [CACACA_site5350] | 8.34 |
| TATTAAAATATGTCAGTTCTTAAAAAGTTGATGAGT [GTGCAC_negctrl_site77] | 7.17 |
| ATTTTTCTAAAATACTGTACAAAGGTGCATAAAAAG [XGTACX_site4425] | 11.5 |
| AAAAAAAAAAAGAACACACACAGTGCACATTCGGTG [CACACA_site788] | 10.3 |
| TTATCATTTGCCATTGTGCACTTATATGCTCACATT | 10.2 |

| Sequence | gcPBM binding intensity (ln) |
| --- | --- |
| TCTTTCCTTATTAAAACACACAAATACATTATTTAA [CACACA_site2147] | 7.13 |
| AGTGTTTTTTATAAAGTGCAATATAAAAACAAAATG | 8.59 |
| TAGTTTTTTATAAAATTATTTATATAAAGGTAAAAA [CACACA_negctrl_site490] | 7.1 |
| CACATATATATGTGTGCATGTTGTATTATATATTTA [TGCATGCA_site632] | 8.48 |
| ATTATTTGATTAAAGGTGCAAGGATAATAATAAAAC | 10.3 |
| ATTTTTTTCTTAGGAGTGCACTTATATTTATTTTAT | 11.2 |
| TAAATATATATATAAGTGCATTATATATATATATAA | 8.97 |
| AGGTATATATTACAAGTGCACTGTAAAATTAAAATT | 10.7 |
| CTCATAGTTGGGTGCACACAAAAAATTAAAAAAATA [CACACA_site3032] | 12.3 |
| TATATATATATATAGGTGCAATATTGAAAAAATATC [GTGCAC_site9535] | 9.82 |
| TTAATTAATTTTTCAGTGCAAATAAAAAATATTTAA | 7.78 |
| GACATATTCCCCCCCACACACACACCCACATACATA [CACACA_site2302] | 9.81 |
| ATTTTTTCATATTCTACACACGTGAACAAATGAGTC [CACACA_site5635] | 7.21 |
| TTTTTTTTTTTTTTGGTGCGTTTATATATAAATATA | 8.81 |
| TTACACATGTATTTGGTGCATGTTGTTAACAAAATA | 9.57 |
| AATATATAGAGAGATATGCACACTGTATGAATGCAC [CACACA_site2677] | 10.3 |
| TACTATCTATACAATACACACAAAAAAAAAAAAATA [CACACA_site3981] | 6.95 |
| GCACCCTGTATGAATGCACACATTCATAGAATTGCT [CACACA_site5475] | 8.46 |
| ACATATATATATTTATATATATATATATATATGTGA [CACACA_negctrl_site613] | 7.44 |
| TATTTTATATAAAGGTGTACTTATACAAAAATATAT [XGTACX_site7435] | 7.22 |
| TGTATATTTTAGTGATGTACTAATATTATTACTAAT [XGTACX_site3952] | 6.99 |
| TGTATGTATAATTGAGTGCACAGAAAAAAAAAAGAA | 10.5 |
